According to PubChem BioAssay (Tox21):
Values joined by “and” are separate entries in the source; they are usually repeats but may differ in a detail not shown here. Equal entries are not always repeated. Results filed as inconclusive are left out. A call without a number means that no potency is given here. Active and inactive are the calls of the source. Calls follow the shape of the dose curve; as a rule, active = well fitted curve in the direction sought with a large enough effect in the repeat runs; inconclusive = weak or mixed curves; inactive = no such curve, though single readings can be large; an effect the other way counts as inactive or inconclusive.

Columns and labels:
[1] = molecular target: Cytochrome P450 2C19 (Homo sapiens) (UniProt P33261); assay: Cytochrome P450 Family 2 Subfamily C Member 19 (CYP2C19) small molecule antagonists: luciferase reporter qHTS assay (AID 1671197); also: nearly all actives have a fitted effect of over 65% in size
Outline: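 Inhibition of CYP2C19 was scored from loss of luminescence in a P450-Glo proluciferin substrate assay, NADPH-started and run 1 h at 37C, with ketoconazole as positive control.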

[2] = molecular target: Cytochrome P450 2C9 (Homo sapiens) (UniProt P11712); assay: Cytochrome P450 Family 2 Subfamily C Member 9 (CYP2C9) small molecule antagonists: luciferase reporter qHTS assay (AID 1671198); also: nearly all actives have a fitted effect of over 50% in size
Outline: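 CYP2C9 activity was measured with a P450-Glo proluciferin substrate. Enzyme–substrate mix was held with compound for 10 min at room temperature, then NADPH regeneration solution was added for 1 h at 37C. Luciferin product was read as luminescence.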

[3] = molecular target: Cytochrome P450 1A2 (Homo sapiens) (UniProt P05177); assay: Cytochrome P450 Family 1 Subfamily A Member 2 (CYP1A2) small molecule antagonists: luciferase reporter qHTS assay (AID 1671199); also: nearly all actives have a fitted effect of over 50% in size
Outline: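 Read-out is luminescence from luciferin detection reagent (20 min) proportional to CYP1A2 activity; compounds in DMSO preincubated 10 min with enzyme and proluciferin substrate, then NADPH regeneration solution, 1 h, room temperature.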

[4] = molecular target: Voltage-gated inwardly rectifying potassium channel KCNH2 (Homo sapiens) (UniProt Q12809); assay: Human Ether-a-go-go-Related Gene (hERG) channel small molecule antagonists: fluorescence cell-based qHTS assay (AID 1671200); also: nearly all actives have a fitted effect of over 50% in size
Outline: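 Thallium flux as potassium surrogate: FluxOR II dye loaded 1 h at room temperature into hERG-expressing U2OS cells, then stimulus buffer added after 10 min. Kinetic 480 nm excitation/540 nm emission read, 2 min.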

[5] = molecular target: Cytochrome P450 3A4 (Homo sapiens) (UniProt P08684); assay: Cytochrome P450 Family 3 Subfamily A Member 4 (CYP3A4) small molecule antagonists: luciferase reporter qHTS assay (AID 1671201); also: nearly all actives have a fitted effect of over 50% in size
Outline: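 Recombinant human CYP3A4 converts a proluciferin substrate to luciferin over 1 h at room temperature after NADPH regeneration solution is added (compound preincubated 10 min); detection reagent stops reaction, luminescence read 20 min later as relative units.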
Potency is read from the fitted curve at half-maximal effect.

Chain of Voltage-gated inwardly rectifying potassium channel KCNH2 (Homo sapiens) (Q12809 whole entry, looked up): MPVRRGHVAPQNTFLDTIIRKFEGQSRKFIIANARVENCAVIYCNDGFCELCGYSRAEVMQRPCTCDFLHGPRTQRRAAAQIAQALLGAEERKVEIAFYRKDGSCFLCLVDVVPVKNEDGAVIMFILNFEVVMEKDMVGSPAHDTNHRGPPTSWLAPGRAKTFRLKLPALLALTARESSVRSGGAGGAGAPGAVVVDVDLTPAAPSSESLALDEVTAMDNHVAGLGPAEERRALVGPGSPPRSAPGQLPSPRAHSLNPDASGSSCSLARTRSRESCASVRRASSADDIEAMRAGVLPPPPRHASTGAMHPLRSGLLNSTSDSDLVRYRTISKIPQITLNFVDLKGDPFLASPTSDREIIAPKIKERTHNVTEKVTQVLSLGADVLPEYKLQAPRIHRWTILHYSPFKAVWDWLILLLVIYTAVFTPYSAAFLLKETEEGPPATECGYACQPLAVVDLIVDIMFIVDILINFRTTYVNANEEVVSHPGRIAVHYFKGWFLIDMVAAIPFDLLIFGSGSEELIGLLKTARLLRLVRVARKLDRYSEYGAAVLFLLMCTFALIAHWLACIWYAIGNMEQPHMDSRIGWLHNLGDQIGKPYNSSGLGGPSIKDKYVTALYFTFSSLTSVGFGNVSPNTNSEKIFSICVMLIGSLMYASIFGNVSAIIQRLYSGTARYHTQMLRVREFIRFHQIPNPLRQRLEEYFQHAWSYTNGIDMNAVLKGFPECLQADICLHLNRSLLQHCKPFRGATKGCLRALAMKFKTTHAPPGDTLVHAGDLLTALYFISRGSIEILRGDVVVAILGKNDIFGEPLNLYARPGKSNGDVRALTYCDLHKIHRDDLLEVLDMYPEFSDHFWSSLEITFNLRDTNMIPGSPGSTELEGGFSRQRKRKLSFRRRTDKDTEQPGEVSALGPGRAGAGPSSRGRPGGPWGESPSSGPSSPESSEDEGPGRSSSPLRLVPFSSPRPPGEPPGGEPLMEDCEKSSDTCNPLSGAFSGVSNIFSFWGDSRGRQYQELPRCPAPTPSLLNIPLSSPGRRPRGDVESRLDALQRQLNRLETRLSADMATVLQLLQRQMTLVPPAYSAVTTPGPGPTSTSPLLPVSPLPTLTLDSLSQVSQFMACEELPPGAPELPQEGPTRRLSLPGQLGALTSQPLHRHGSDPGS
Chain of Cytochrome P450 2C19 (Homo sapiens) (P33261 whole entry, looked up): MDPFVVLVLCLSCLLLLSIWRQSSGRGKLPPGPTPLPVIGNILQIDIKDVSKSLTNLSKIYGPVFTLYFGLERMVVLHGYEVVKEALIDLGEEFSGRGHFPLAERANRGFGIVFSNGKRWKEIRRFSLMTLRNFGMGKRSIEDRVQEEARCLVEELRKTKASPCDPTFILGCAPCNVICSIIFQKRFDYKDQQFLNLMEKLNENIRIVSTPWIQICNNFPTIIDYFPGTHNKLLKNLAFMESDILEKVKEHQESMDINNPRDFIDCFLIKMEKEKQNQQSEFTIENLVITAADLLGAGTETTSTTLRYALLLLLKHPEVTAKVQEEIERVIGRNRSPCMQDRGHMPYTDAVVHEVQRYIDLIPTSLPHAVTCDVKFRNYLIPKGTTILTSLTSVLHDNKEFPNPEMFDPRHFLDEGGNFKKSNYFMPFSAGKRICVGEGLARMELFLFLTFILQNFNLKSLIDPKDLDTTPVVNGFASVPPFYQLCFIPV
Chain of Cytochrome P450 3A4 (Homo sapiens) (P08684 whole entry, looked up): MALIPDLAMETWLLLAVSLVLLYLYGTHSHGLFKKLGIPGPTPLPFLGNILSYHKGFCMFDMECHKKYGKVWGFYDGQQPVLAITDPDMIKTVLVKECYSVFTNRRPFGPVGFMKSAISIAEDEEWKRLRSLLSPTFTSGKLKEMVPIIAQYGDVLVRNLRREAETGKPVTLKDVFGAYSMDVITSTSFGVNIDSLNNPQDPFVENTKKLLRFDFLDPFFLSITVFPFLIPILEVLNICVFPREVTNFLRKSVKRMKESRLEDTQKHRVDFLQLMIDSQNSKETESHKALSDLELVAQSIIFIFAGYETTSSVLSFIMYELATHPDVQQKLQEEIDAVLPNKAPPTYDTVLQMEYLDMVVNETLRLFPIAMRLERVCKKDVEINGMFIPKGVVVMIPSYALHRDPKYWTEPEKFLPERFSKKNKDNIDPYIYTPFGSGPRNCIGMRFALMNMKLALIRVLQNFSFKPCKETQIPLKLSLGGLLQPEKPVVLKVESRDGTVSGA
Chain of Cytochrome P450 2C9 (Homo sapiens) (P11712 whole entry, looked up): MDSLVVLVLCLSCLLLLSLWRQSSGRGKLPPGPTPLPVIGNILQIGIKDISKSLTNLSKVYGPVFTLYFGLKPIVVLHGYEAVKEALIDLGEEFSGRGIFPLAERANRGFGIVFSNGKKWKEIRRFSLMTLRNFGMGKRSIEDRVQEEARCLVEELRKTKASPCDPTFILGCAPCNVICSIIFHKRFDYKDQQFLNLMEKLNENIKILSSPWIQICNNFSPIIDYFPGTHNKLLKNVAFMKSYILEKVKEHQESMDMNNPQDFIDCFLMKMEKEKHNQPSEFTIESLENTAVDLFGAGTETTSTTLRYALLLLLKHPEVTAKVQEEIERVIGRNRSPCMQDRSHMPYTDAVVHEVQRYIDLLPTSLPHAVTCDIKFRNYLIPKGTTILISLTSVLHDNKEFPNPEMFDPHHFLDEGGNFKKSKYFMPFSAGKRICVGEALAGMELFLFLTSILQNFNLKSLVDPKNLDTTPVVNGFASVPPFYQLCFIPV
Chain of Cytochrome P450 1A2 (Homo sapiens) (P05177 whole entry, looked up): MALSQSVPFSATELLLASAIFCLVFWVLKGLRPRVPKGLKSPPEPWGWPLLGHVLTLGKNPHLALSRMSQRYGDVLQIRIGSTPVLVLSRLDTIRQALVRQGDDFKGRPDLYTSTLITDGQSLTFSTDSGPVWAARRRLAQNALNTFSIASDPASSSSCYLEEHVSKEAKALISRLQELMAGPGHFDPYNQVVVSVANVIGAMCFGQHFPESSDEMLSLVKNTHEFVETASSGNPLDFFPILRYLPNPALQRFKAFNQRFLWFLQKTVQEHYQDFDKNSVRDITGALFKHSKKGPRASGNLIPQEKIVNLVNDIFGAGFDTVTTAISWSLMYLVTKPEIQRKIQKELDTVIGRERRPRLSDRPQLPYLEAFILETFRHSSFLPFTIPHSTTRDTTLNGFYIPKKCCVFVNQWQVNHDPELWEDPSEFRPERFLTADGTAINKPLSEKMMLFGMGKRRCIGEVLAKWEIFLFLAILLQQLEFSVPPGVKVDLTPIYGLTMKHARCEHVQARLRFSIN

Structure (SMILES) | Potency [1] | Potency [2] | Potency [3] | Potency [4] | Potency [5]
CCCCN1CCCC[C@H]1C(=O)Nc1c(C)cccc1C | inactive | inactive | 17.4 µM (active) | inactive | –
CC(C)(C)c1ccc(C(=O)O)cc1 | inactive | inactive | inactive | inactive | inactive
CC(C)(C)C(=O)OCOC(=O)[C@@H]1N2C(=O)[C@@H](NC(=O)[C@H](N)c3ccccc3)[C@H]2SC1(C)C | inactive | 24.5 µM (active) | inactive | inactive | –
Oc1ccc(Cl)cc1Sc1cc(Cl)ccc1O | 1.26 µM (active) and 1.55 µM (active) | 10 µM (active) and 7.76 µM (active) | 35.5 µM (active) and 27.5 µM (active) | inactive | –
CCCCCOc1ccccc1/C(=C\SC)n1ccnc1 | 1.1 µM (active) | 5.49 µM (active) | 2.29 µM (active) | 15.1 µM (active) | –
c1cc(C(c2ccc(OCC3CO3)cc2)c2ccc(OCC3CO3)cc2)ccc1OCC1CO1 (centres undefined) | 56.4 µM (active) | 20 µM (active) | inactive | inactive | 7.96 µM (active)
CN1CCC(Nc2ncc3ncnc(Nc4ccc(F)c(Cl)c4)c3n2)CC1 | inactive | inactive | inactive | inactive | inactive
C=C(C)C(=O)OCC[N+](C)(C)C | inactive | inactive | 15.8 µM (active) | inactive | inactive
Cc1[nH]cnc1C[C@H]1CCc2c(C)c3ccccc3n2C1=O | 1.95 µM (active) | 0.49 µM (active) | 1.74 µM (active) | 5.36 µM (active) | –
Clc1ccc(C(Cn2ccnc2)OCc2ccc(Sc3ccccc3)cc2)c(Cl)c1 (centres undefined) | 2.75 µM (active) | 2.75 µM (active) | 15.5 µM (active) | 9.52 µM (active) | –
